HTT promoter inh = HTT promoter inhibition | 48,000 tested, 0.93% active | Potency, µM (top dose mostly 57.5 µM), for the others: at the highest dose activity change, negative = inhibition, most hits filed as inhibitors | HEK293 HTT promoter firefly luciferase reporter, 24 h | AID 1508623; note: nearly all actives have a fitted effect of over 50% in size
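HEK293 Fluc reporter, 2,500 cells/well, 24 h pre-culture; cpds up to 57.5 uM final, 24 h 37 degrees C; Dual-Glo, 10 min RT; normalized vehicle = 0%, zero RLU = -100%.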
HTT-AS act = activators of huntingtin-antisense promoter activity; 48,000 tested, 0.24% active; HEK293 HTT-AS promoter firefly luciferase reporter, 24 h; response scale: percent change from vehicle, -100% = no light; Potency, µM (doses to about 57.5 µM), for inactives: top-dose activity change, positive = activation, most hits filed as activators; note: nearly all actives have a fitted effect of over 55% in size
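HEK293 luciferase promoter-reporter cells (2,500/well) plated 24 h, then compounds added at up to 57.5 uM final for 24 h at 37 °C. Firefly luminescence by Dual-Glo, normalized to vehicle (0%) and zero RLU (-100%).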
NTMT1 inh = NTMT1 methyltransferase inhibition | 59,000 tested, 2.5% active | NTMT1 MTase-Glo SAH luminescence, purified enzyme | Potency, µM (doses to about 114 µM), without a hit: at the highest dose activity change, negative = inhibition, usual class: inhibitors;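 note: plate controls were DMSO vehicle for no effect and no enzyme for full effect; nearly all actives have a fitted effect of over 65% in size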
Target sequence (Q9BV86 whole entry, looked up): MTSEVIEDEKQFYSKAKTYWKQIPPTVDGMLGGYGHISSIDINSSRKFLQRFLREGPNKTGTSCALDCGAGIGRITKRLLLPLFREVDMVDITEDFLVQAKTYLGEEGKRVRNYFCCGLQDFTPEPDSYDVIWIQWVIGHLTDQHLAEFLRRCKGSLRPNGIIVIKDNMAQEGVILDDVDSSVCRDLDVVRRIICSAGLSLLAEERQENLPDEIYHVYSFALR
FH mod = Identification of activators of human fumarate hydratase by quantitative high-throughput screening; Fumarate hydratase, mitochondrial (Homo sapiens), P07954; FH coupled MDH/diaphorase resazurin fluorescence, 15 min; Potency, µM (series often up to 79.9 µM), for inactives: at the top dose activity change, negative = inhibition, actives largely listed as inhibitors; 54,000 tested, 0.22% active; AID 1347055, 2019; note: % is set by controls: 0 for no effect and ±100 for the full control effect; the screen sought activators but most active calls are inhibition curves; nearly all actives have a fitted effect of over 45% in size
* marks the source's active call; other numbers are inactive results; i = inactive; ? = inconclusive; nt = no result given; ! = repeats disagree; [ ] = dose if it differs, or a comment. Shown are actives, neighbours in structure and some others; about 2.6% of the full set was active somewhere. Calls come from the whole dose curve; as a rule, active = well fitted curve in the direction sought with a large enough effect; inconclusive = small, poorly fitted or top-dose-only effect, or another doubt; inactive = no such curve, though single readings can be large; an effect the other way counts as inactive or inconclusive. Potency is the fitted concentration of half-maximal effect.

SMILES | HTT promoter inh | HTT-AS act | NTMT1 inh | FH mod
CC(C)(Cc1nc(-c2ccc(O)cn2)no1)C(=O)NC1=C(C(=O)O)CCCC1 | nt | nt | 4%[57.5 µM] | 10%
C=C1CC[C@H]2[C@@](C)(CCC(O)[C@@]2(C)CO)[C@@H]1/C=C/C(=C\C(=O)O)C(=O)O (some centres not stated) | nt | nt | 7%[29.8 µM] | -2%[53.3 µM]
Cc1ccc(N2C(=O)CSC23C(=O)N(Cc2ccccc2F)c2ccccc23)cc1F (configuration not stated) | 25µM* | -33% | -1% | -21%
NC1CCN(c2nc3c(cc2F)c(=O)c(C(=O)O)cn3-c2ccc(F)cc2F)C1 (configuration not stated) | 23% | 2% | -9%[57.5 µM] | 1%[53.3 µM]
CC(C)(Sc1ccc(CCN(CCCCC2CCCCC2)C(=O)NC2CCCCC2)cc1)C(=O)O | -2% | -3% | 32µM*! | 25µM*!
Cc1ccc(NC(=O)C2CCCN(c3nc4ccccc4s3)C2)c(C)c1 (configuration not stated) | -2% | 16% | -3% | 2%
CN(C)c1ccc2nc3ccc(=[N+](C)C)cc-3sc2c1 | -23% | -14% | 32µM* | ?
CC(=O)N1CCN(c2ccc(O)cc2)CC1 | 4% | -9% | 28µM* | ?
Cc1ccccc1NC(=O)c1ccc2[nH]c(C)c(C)c2c1 | 73% | ? | -10% | 3%
COCCCc1sc(-c2ccccc2)nc1C(=O)Nc1ccccc1-c1nc2cc(CN3CCCC3)cnc2s1 | nt | nt | 1%[29.8 µM] | -16%[53.3 µM]
CC(=O)C1=C(c2ccc(Cl)c(Cl)c2)N(C(C)=O)n2cnnc2S1 | ? | -83% | 56µM* | ?
CCc1oc2ccccc2c1C(=O)c1cc(Br)c(O)c(Br)c1 | ? | -43% | 79µM* | -24%[53.3 µM]
COc1ccc(C(=O)Nc2ccc(NC(=O)c3cccs3)cc2)cc1OC | -14% | -14% | ? | 28µM*[activator]
CC(C)S(=O)(=O)NC[C@H](C)c1ccc(NC(=O)c2cc(F)cc(F)c2)cc1 | nt | nt | -2%[57.5 µM] | 1%
O=C(c1ccc(F)cc1F)N1CCC(c2noc(-c3ccc(S(=O)(=O)N4CCCC4)cc3)n2)CC1 | -7% | -2% | 5% | 1%
Cc1ccc(NC(=O)CSc2nnc3[nH]c(=O)cc(-c4ccccc4)n23)cc1Cl | 55% | 14µM* | -5% | -25%
Cc1oc(-c2ccc(C(=O)N(C)Cc3ccccc3)cc2)nc1CN1CCc2ccccc21 | 8.9µM* | -52% | 1% | -25%
CC(C)c1ccc(NC(=O)c2ccc(F)c(S(=O)(=O)N3CCc4ccccc43)c2)cc1 | ? | -29% | -4% | -17%
NS(=O)(=O)c1ccc(S(=O)(=O)Nc2cccc3c(Cl)c[nH]c23)cc1 | nt | nt | 1% | nt
COc1ccc(NC(=O)CSc2nnc(-c3ccc(C)cc3)o2)cc1 | 1% | -7% | 23% | -22%
C=C(c1ccc(C(=O)O)cc1)c1cc2c(cc1C)C(C)(C)CCC2(C)C | -3% | -10% | 112µM*! | -11%
CC(NC(=O)CCCn1c(=O)c2cccn2c2cccnc21)c1ccccc1 (configuration not stated) | 1% | -7% | 89µM* | 10%
Cc1oc2ncnc(N3CCCCC3)c2c1C(=O)Nc1cccc(Cl)c1C | -27% | -21% | 89µM* | -6%
Nc1ccc2c(c1)CN1C(=O)c3ccccc3C1=N2 | -27%[25.2 µM] | -52%[25.1 µM] | 13µM* | 3%[20.6 µM]
O=C(O)c1cccc(-n2cccc2)c1 | nt | nt | 13% | nt
SMILES | HTT promoter inh | HTT-AS act | NTMT1 inh | FH mod
Nc1nc(OC(c2ccc(-c3cccc(F)c3)cc2)C(F)(F)F)cc(-c2ccc(C[C@H](N)C(=O)O)cc2)n1 (some centres not stated) | nt | nt | 12% | nt
CCCCOc1ccc(C(=O)N2CCC(c3nc4ccccc4o3)CC2)cc1 | ? | -23% | -10% | -25%
CN(Cc1ccccc1)C(=O)C1CCN(Cc2cccc3ccccc23)CC1 | nt | nt | -3% | nt
CC1=C(CCC(C)CC(=O)O)[C@@]2(C)CCCC(C)(C)C2CC1=O (some centres not stated) | nt | nt | -3%[29.8 µM] | 8%[53.3 µM]
CC(C)=CCCC(C)=CCCC(C)=CCSc1ccccc1C(=O)O | ? | -30% | ? | -19%[53.3 µM]
CC1OC(OC2C(C)OC(OC3C(OC(=O)C45CCC(C)(C)CC4C4=CCC6C7(C)CCC(OC8OC(C(=O)O)C(O)C(O)C8OC8OC(CO)C(O)C(OC9OC(C)C(O)C(O)C9O)C8O)C(C)(CO)C7CCC6(C)C4(C)CC5)OC(CO)C(O)C3O)C(O)C2O)C(O)C(O)C1O (configuration not stated) | nt | nt | 4%[6.45 µM] | 8%[13.5 µM]

Source: PubChem (National Center for Advancing Translational Sciences (NCATS))
